{"source": "PubChem BioAssay AID720517", "about": "(National Center for Advancing Translational Sciences (NCATS), 2013)", "note": "Records with an inconclusive call do not appear. Where a call stands in place of a potency, no number is given. Calls of active or inactive are those of the source. The call rests on the fitted dose curve; in most records, active means well fitted activation curve with a large enough effect; inconclusive means small, poorly fitted or top-dose-only effect; inactive means flat fitted curve, though single readings scatter.", "data": [{"test": "qHTS for Inhibitors of Cell Surface uPA Generation: FP59 Counterscreen for Cherry-picked Compounds", "details": "FP59 anthrax toxin cytotoxicity counterscreen, cells; series mostly up to 115 µM", "values": [{"smiles": "CC(C)(O)C#Cc1ccc(C(=O)N2CCCC(CCC(=O)NCc3ccccc3F)C2)cc1", "note": "(centres undefined)", "Potency": "inactive"}, {"smiles": "C[C@H]([C@H](O)c1ccccc1)N(C)C(=O)CN", "Potency": "inactive"}, {"smiles": "CC1CCCN(S(=O)(=O)c2cccc([N+](=O)[O-])c2)C1", "note": "(centres undefined)", "Potency": "inactive"}, {"smiles": "Cc1cccc(N2CCN(Cc3ccc(Br)o3)CC2)c1C", "Potency": "inactive"}, {"smiles": "O=C1c2ccccc2[C@@H]2C[C@H](NC34CC5CC(CC(C5)C3)C4)[C@@H](O)CCN12", "Potency": "inactive"}, {"smiles": "Cc1nc([N+](=O)[O-])cn1CCCCN1C(=O)c2ccccc2C1=O", "Potency": "inactive"}, {"smiles": "CCN(CC)S(=O)(=O)c1ccc(NC(=S)Nc2ccc(F)cc2)cc1", "Potency": "inactive"}, {"smiles": "Cc1oc(-c2ccccc2F)nc1CS(=O)CC(=O)NCc1ccc(F)cc1", "note": "(centres undefined)", "Potency": "inactive"}, {"smiles": "O=C(/C=C/c1cccc(Oc2ccccc2)c1)N1CCOCC1", "Potency": "inactive"}, {"smiles": "COCCN(C(=O)c1ccccc1OC)c1nnc(C)s1", "Potency": "inactive"}, {"smiles": "Cc1ccc(NC2CCCN(C(=O)Cc3nonc3C)C2)cc1C", "note": "(centres undefined)", "Potency": "inactive"}, {"smiles": "Cc1cccc(CCNC(=O)Cc2ccc(NC3=NC4CS(=O)(=O)CC4S3)cc2)c1", "note": "(centres undefined)", "Potency": "inactive"}, {"smiles": "C[C@@H](C(=O)Nc1ccc2ccccc2c1)[C@@H]1C[C@@]1(C)[C@@H](NC(=O)c1cccnc1)c1ccccc1", "Potency": "inactive"}, {"smiles": "Cc1ccc(CN2CCN(Cc3cc4ccccc4o3)CC2CCO)cc1", "note": "(centres undefined)", "Potency": "inactive"}, {"smiles": "COc1ccc(/C=C/C(=O)Nc2ccccc2Cl)cc1S(=O)(=O)N1CCOCC1", "Potency": "inactive"}, {"smiles": "CC(=O)c1ccc(OCCCCOc2ccc(C(C)=O)cc2)cc1", "Potency": "inactive"}, {"smiles": "COc1ccc2c(c1)c1nnc(SCC(=O)Nc3ccccc3F)nc1n2C", "Potency": "inactive"}, {"smiles": "CCN(CC)S(=O)(=O)c1ccc(C(=O)Nc2cccc(C)c2)cc1", "Potency": "inactive"}, {"smiles": "CN1CCN(c2ccc(S(=O)(=O)N3CCOCC3)cc2NC(=O)CSCc2ccccc2)CC1", "Potency": "inactive"}, {"smiles": "COc1ccc(CC(=O)NNS(=O)(=O)c2ccccc2[N+](=O)[O-])cc1OC", "Potency": "inactive"}, {"smiles": "CCC(C(=O)NCc1ccc(C)cc1)c1ccccc1", "note": "(centres undefined)", "Potency": "inactive"}, {"smiles": "N#Cc1ccccc1Sc1ccccc1C(=O)Nc1ccc(Br)cc1", "Potency": "inactive"}, {"smiles": "Cc1ccc(S(=O)(=O)N2CCC(C)CC2)cc1", "Potency": "inactive"}, {"smiles": "O=C(NCCN1CCOCC1)c1ccccc1Cl", "Potency": "inactive"}]}]}
